In PubChem BioAssay (NCI) one finds growth data, which are given here for six molecules.

Among the test systems are NCI-H23 lung; NCI-H226 lung; NCI-H322M lung; HOP-62 NSCLC; NCI-H460 lung; HOP-92 NSCLC; NCI-H522 lung; A549/ATCC NSCLC; 786-0 renal; DU-145 prostate; K-562 leukemia; MALME-3M melanoma; MDA-MB-231 breast; RXF 393 renal; SF-268 CNS; SF-295 CNS; SF-539 CNS; UACC-257 melanoma; M14 melanoma; COLO 205 colon.
What all share (experiment): NCI-60 one-dose screen, 48 h (100 = growth as untreated, 0 = no growth, -100 = all killed)
Common to all, as to settings: 10 µM unless noted

Where “and” joins values, the source holds several entries; their conditions need not be identical. Identical values can stand only once. Compounds without any hit were thinned out: in the full panel of roughly 83,000, 20% have a hit.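 A percent growth of 40 corresponds to 60% growth inhibition; 0 means no net growth; -100 means all cells died. Active threshold: below 10.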 A number with no mark means an inactive call. Calls of active or inactive are those of the source.

For `O=C(CCN1CCOCC1)Nc1cccc(-n2cc(-c3ccncc3)c(-c3ccc(Cl)c(O)c3)n2)c1`, the growth in the experiment with NCI-H23 lung is 51.7%; in the experiment with NCI-H226 lung it was 71%; with NCI-H322M lung, 60.4%; with HOP-62 NSCLC, 28%; in the experiment with NCI-H460 lung, 17.8%; in the experiment with HOP-92 NSCLC, 23.7%. For the same molecule, the growth was 5.83% (active) in the experiment with NCI-H522 lung; 35.8% with A549/ATCC NSCLC; 11.7% in the experiment with 786-0 renal; 13% in the experiment on DU-145 prostate; 20.2% with K-562 leukemia; 66.3% in the experiment with MALME-3M melanoma. The growth is 55.4% with MDA-MB-231 breast; 22.2% in the experiment on RXF 393 renal; 37% with SF-268 CNS; 6.52% (active) in the experiment on SF-295 CNS; -19.7% (active) with SF-539 CNS; 66.2% in the experiment on UACC-257 melanoma. Also, the growth with M14 melanoma is 5.06% (active).

As to `O=C(NNc1ccccc1)c1ccccc1`, the growth is 98.2% and 95.8% in the experiment on NCI-H23 lung; 93% and 105% in the experiment with NCI-H226 lung; 66.8% in the experiment with NCI-H322M lung; 99.1% and 47.3% with HOP-62 NSCLC; 85.1% in the experiment with NCI-H460 lung; 102% and 95.2% with HOP-92 NSCLC. For the same molecule, the growth in the experiment on NCI-H522 lung was 48.1%; in the experiment with 786-0 renal it was 86.1% and 64.6%; in the experiment with COLO 205 colon, 95% and 65.3%; in the experiment on DU-145 prostate it was 98.1% and 71.3%; in the experiment on K-562 leukemia it was 18% and 19.8%; with MALME-3M melanoma, 99.2%. In addition, the growth was 70.6% and 53.6% with MDA-MB-231 breast; 123% with RXF 393 renal; 78.9% and 58.7% in the experiment on SF-268 CNS; 64.5% with SF-295 CNS; 95.1% and 96.7% in the experiment with SF-539 CNS; 56.8% and 81.2% in the experiment with UACC-257 melanoma.

As for `COc1c(NC=O)c2c(c([N+](=O)[O-])c1OC)C(=O)OC2`, the growth with NCI-H23 lung is 113% and 97.9%; in the experiment on NCI-H226 lung it was 110% and 103%; with NCI-H322M lung, 98.1%; in the experiment on HOP-62 NSCLC, 99.2% and 104%; in the experiment with NCI-H460 lung, 115% and 99.9%; in the experiment with HOP-92 NSCLC, 103% and 92.8%. The growth with NCI-H522 lung was 98.7% and 112%; in the experiment with A549/ATCC NSCLC, 95.8% and 101%; in the experiment with 786-0 renal, 106%; in the experiment on COLO 205 colon it was 108% and 114%; in the experiment on DU-145 prostate it was 130% and 119%; in the experiment with K-562 leukemia, 125% and 102%. For the same molecule, the growth is 104% and 89.8% in the experiment on MDA-MB-231 breast; 113% and 105% with RXF 393 renal; 112% and 105% in the experiment on SF-268 CNS; 109% and 96.4% with SF-295 CNS; 120% and 87.3% in the experiment on SF-539 CNS; 97.4% and 111% in the experiment on UACC-257 melanoma. For the same molecule, in the experiment with M14 melanoma, the growth is 104% and 100%.

On to `COc1ccc2c(c1)oc1c(C)c3c(c(C)c12)C(=O)N(Nc1ccccc1)C3=O`, for which the growth is 98.5% with NCI-H23 lung; 106% with NCI-H226 lung; 95.5% with NCI-H322M lung; 88.9% in the experiment on HOP-62 NSCLC; 98.9% in the experiment with NCI-H460 lung; 100% with HOP-92 NSCLC. The growth with NCI-H522 lung was 95.7%; in the experiment with A549/ATCC NSCLC, 112%; with 786-0 renal it was 92.8%; in the experiment with DU-145 prostate, 97.4%; in the experiment with K-562 leukemia, 101%; in the experiment on MALME-3M melanoma, 99.5%. For the same molecule, the growth in the experiment on MDA-MB-231 breast was 105%; in the experiment with RXF 393 renal it was 116%; with SF-268 CNS it was 100%; in the experiment on SF-295 CNS, 97.1%; with SF-539 CNS it was 95.1%; with UACC-257 melanoma, 109%. The growth with M14 melanoma is 95.3%.

As to `CCn1cc(C(=O)NN=C2CCCC2)c(=O)c2ccc(C)nc21`, the growth with NCI-H23 lung was 98.9%; in the experiment with NCI-H226 lung, 82.9%; in the experiment on NCI-H322M lung, 82.4%; in the experiment with HOP-62 NSCLC, 93.3%; in the experiment on NCI-H460 lung it was 92.9%; in the experiment on HOP-92 NSCLC, 90.6%. Further, the growth in the experiment with NCI-H522 lung is 88.8%; with 786-0 renal, 93.1%; with COLO 205 colon it was 104%; with DU-145 prostate it was 109%; with K-562 leukemia, 93.1%; in the experiment on MALME-3M melanoma it was 91.8%. Also, the growth in the experiment on MDA-MB-231 breast was 93.3%; in the experiment with RXF 393 renal it was 103%; in the experiment with SF-268 CNS it was 93.4%; in the experiment with SF-295 CNS, 92.8%; in the experiment with SF-539 CNS, 96.2%; with UACC-257 melanoma, 90.1%. Besides, the growth with M14 melanoma is 102%.

Regarding `CC1=C2[C@@H](CC1)[C@]1(C)O[C@@](C(C)C)(C[C@H]1OC(=O)CO)[C@H]2OC(=O)C1CC1c1ccccc1` (stereo partly drawn), the growth in the experiment with NCI-H23 lung is 92.8%; with NCI-H226 lung, 78.2%; in the experiment with NCI-H322M lung, 84.7%; with HOP-62 NSCLC, 82.4%; with NCI-H460 lung, 85.6%; in the experiment on HOP-92 NSCLC, 87.3%. Also, the growth is 73.9% in the experiment with NCI-H522 lung; 91.2% with 786-0 renal; 107% in the experiment with COLO 205 colon; 100% in the experiment on DU-145 prostate; 67.7% in the experiment on K-562 leukemia; 91.7% with MALME-3M melanoma. Further, the growth is 89.7% in the experiment on MDA-MB-231 breast; 69.3% with RXF 393 renal; 76.2% with SF-268 CNS; 67.4% in the experiment on SF-295 CNS; 101% in the experiment on SF-539 CNS; 88.8% in the experiment on UACC-257 melanoma. For the same molecule, the growth in the experiment on M14 melanoma was 88.3%.
